# Test results published in the supplement of paper PMC11417369.
# ± gives the standard deviation of the averaged measurements. Over roughly 25,000 sequences, “ln(normalized median fluorescence intensity)” has its median near 8.9; the highest 2% begin near 10. What follows is part of a selection rich in the highest values, with near analogues and random picks from the rest.
# Test system: PfAP2-LT AP2 domain (GST-tagged)
# Assay: gcPBM binding intensity (ln(normalized median fluorescence intensity)); higher = stronger DNA binding
# Method in brief: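 Plasmodium falciparum DNA-binding domains carrying a GST tag were expressed in E. coli and applied for 1 h, at about 25 μg on average, to an Agilent 4 × 180k array. The array held primer-extended double-stranded 36-bp intergenic genomic probes together with negative controls, and binding took place in 1× PBS with 1% milk, 0.2 mg/ml BSA, 0.5% salmon testes DNA and 0.03% Triton X-100. An Alexa488 anti-GST antibody detected bound protein, and the array was scanned at 488 nm. Binding intensity is taken as the highest Masliner-normalised natural-log median intensity across replicate spots of either probe orientation.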
row,Sequence,gcPBM binding intensity (ln)
1,TATTTATATTTATATACACACATACATATTTATATT [CACACA_site6535],9.1 ± 0.4
2,AATTTTTTATATGTCACACATTTATTATTATTATTA [CACACA_site4198],8.83 ± 0.48
3,AATGTGTAGACACGCACACACAAAAAAATATTTATA [CACACA_site7384],9.59 ± 0.36
4,CATACATATAAACACACACACACACCCACCCACAAA [CACACA_site8059],10.4
5,TAAAACAAAATGGTAACACACACATATATATATATA [CACACA_site8590],9.87 ± 0.15
6,GAAAAGCATAGATGCACACATATATATATATATATA [CACACA_site2169],10.18 ± 0.014
7,AATTAACAAAAACACACACACACACCGACAAAAAAA [CACACA_site4444],10.1 ± 0.23
8,AAGAAGCATAAATGTACACACATATTTATATATTAA [CACACA_site1332],9.01 ± 0.43
9,ACACGCACATATATATAAATATATATATATATAAAT [CACACA_negctrl_site1781],9.6 ± 0.28
10,AAAAAAAAAAAAAAAAAAAAAAAAAAATATATATAT [CACACA_negctrl_site271],8.74 ± 0.28
11,CACATACAGACATACACACACATATATATTAATATA [CACACA_site546],9.56 ± 0.41
12,AATATCAATGATGTTACATGCAAGAGAATCCACAAA [TGCATGCA_site678],8.96 ± 0.42
13,ATATATATATATATATGTACATATTTTATAACTGTA [XGTACX_site5395],9.72 ± 0.35
14,CAAACATATTAATGTACACACACCCACCCACAAACA [CACACA_site2752],10.2 ± 0.29
15,TTTATTTTATCATTTGCACACGCACCCAGACATAAA [CACACA_site4347],9.19 ± 0.35
16,ATAAAAAAAGGACACACACACATATATTTATTTATA [CACACA_site7438],9.71 ± 0.19
17,ATAGTATACAGACACACACACACACCCATATATATA [CACACA_site1736],10.2 ± 0.29
18,GAATAAAAATTTTAATGTACATATTTTTTATTTATA [XGTACX_site8935],8.41 ± 0.49
19,GTTCATAAATTAAACACACACACACCCCTGGATACC [CACACA_site3331],10.13 ± 0.085
20,AACATTATAAGACACACACACACATATATATATATA [CACACA_site8259],10.3 ± 0.3
21,AAAAAAAATATGAAAACACACATATATAAATAAATA [CACACA_site113],8.88 ± 0.46
22,ATTTTTTTTAAACGAAGTACAATTTGTGCATTGGAA [XGTACX_site8109],8.45 ± 0.39
23,AAATAAATACTAGGCACACACACATATATATATATA [CACACA_site2079],10.1 ± 0.15
24,TAAATTAAAAGACACACACACAAAAAAAAAAAAAAA [CACACA_site7131],9.4 ± 0.44
25,ACAATTTATATTATATGTACTTAAAAAGTTCGTAAA [XGTACX_site6421],8.47 ± 0.27

row,Sequence,gcPBM binding intensity (ln)
1,ATAAATCAAAGGCACACACACAAAAAAAAAAAAAAA [CACACA_site160],9.62 ± 0.49
2,TACACAAACAGACACACACACACACGCGCACAAAAA [CACACA_site7192],10.06 ± 0.042
3,TATACACCCGGACACACACACATATATATATATATA [CACACA_site5030],10.36 ± 0.028
4,GGACTATACAGTTATACACACACATATATATATAAT [CACACA_site7991],9.6 ± 0.4
5,ATTTTAACTCCCCTTAATCTATTGTATATATATATA [CACACA_negctrl_site208],8.88 ± 0.29
6,ATATAAATAAATACAACACACATGTCATATCTAAAT [CACACA_site7533],9.12 ± 0.39
7,ATGAATAAAAAAGGTGGTACATATATATATATATAT [XGTACX_site7893],9.82 ± 0.11
8,TATACATACCCACCCACACACAAAAAAAAAAAAAAA [CACACA_site4632],9.76 ± 0.3
9,AAAAAAAAGAAAAACACACACATATATATATATAAT [CACACA_site4707],9.53 ± 0.42
10,CCATAAAAAGGATACACACACACACCCACATATATA [CACACA_site903],10.1 ± 0.32
11,TTTTGTTGATTTATATCTGTAGGGTTTAATATAACA [XGTACX_negctrl_site174],8.51 ± 0.33
12,ATATATATATATAATGCACACATTATAAATTATGTA [CACACA_site5802],9.02 ± 0.31
13,AAAAATAAAAATTGCACACTAAAAAATTACGCACGA [CACACA_site3418],8.94 ± 0.35
14,AATGATCATATATACACACACACAAAAAAAAAAAAA [CACACA_site4009],9.6 ± 0.45
15,AATGTACCCACACCCACACACAAACAAATATATATA [CACACA_site2751],9.74 ± 0.29
16,TTTTTTTTTGTTAGTTGTACGTTAAATGAATTTACT [XGTACX_site7675],8.67 ± 0.57
17,TACACAAAAATAAACACACACACATATATATATATA [CACACA_site1000],9.79 ± 0.23
18,AAAAAAGTAAAAAGTGCATGTAAAATATAAGTATCT [TGCATGCA_site55],9.18 ± 0.61
19,TATTTTAAAAAAAAAAGTACACATAATATATATAAC [XGTACX_site5416],8.57 ± 0.57
20,TAATTTTTGAAACACACACACATATATATATATATA [CACACA_site94],9.885 ± 0.0071
21,TACATATTTTATAACTGTACTTTTTTATTATCCAAT [XGTACX_site5396],8.71 ± 0.47
22,AACATATAAAAATATGCACACACAGGAATACAAACA [CACACA_site8127],9.89 ± 0.45
23,GGGAGGATATTACACAGTACCCAGGAAATCTACGGA [XGTACX_site4874],8.81 ± 0.5
24,ATTATATAAGTACACAAACAAGTATGAGATTCAAAA [GTGCAC_negctrl_site119],8.88 ± 0.5
25,CAAAAAAAATTATACACACACACACCCATATATATA [CACACA_site1044],10.04 ± 0.099
